The subject of assay [1] is Zika virus NS2B-NS3 protease (linked construct). Briefly: Confirmatory screen NINDS AMC qHTS for Zika virus inhibitors (AID 1347152). Note: potency is the fitted concentration of half-maximal effect; nearly all actives have a fitted effect of over 70% in size. A digest of the protocol: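 Linked NS2B-NS3 protease, 1 nM, in 10 mM Tris-HCl pH 8.0, 0.01% Tween 20; compounds preincubated 15 min at room temperature. Nle-KRR-AMC 10 microM (Km 18.3 µM); 15-min fluorescence change (340/450 nm) fitted to 4-parameter Hill.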

The test system of assay [2] is Zika virus NS2B-NS3 protease (unlinked complex). Nature of the assay: Confirmatory screen GU AMC qHTS for Zika virus inhibitors (AID 1347153).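 Note: enzyme at 25 nM with substrate at 10 µM below its Km of 18.3 µM; potency is the fitted concentration of half-maximal effect; nearly all actives have a fitted effect of over 70% in size.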 A digest of the protocol: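 Compounds were preincubated 15 min at room temperature with 25 nM noncovalent NS2B-NS3 protease at pH 8.0; AMC substrate added at 10 microM and 15-min fluorescence gain (340/450 nm) converted to percent inhibition, fitted 4-parameter.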

Assay [3] can be described thus: Confirmatory screen GU Rhodamine qHTS for Zika virus inhibitors qHTS (AID 1347157). Note: potency is the fitted concentration of half-maximal effect; nearly all actives have a fitted effect of over 70% in size. A digest of the protocol:
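In dose–response format, inhibition of unlinked protease (25 nM) was measured with 1.5 microM bis-peptide Rhodamine110 substrate. Aprotinin served as the intraplate control.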

The subject of assay [4] is Zika virus NS2B-NS3 protease (unlinked complex). Briefly: Primary screen GU Rhodamine qHTS for Zika virus inhibitors: Unlinked NS2B-NS3 protease assay (AID 1347159). For activity change, negative = inhibition: % is set by controls: 0 for no effect and ±100 for the full control effect. Note: nearly all actives have a fitted effect of over 60% in size. Note: potency is the fitted concentration of half-maximal effect. The method, boiled down: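 Percent inhibition came from the 15-min rise in Rhodamine110 fluorescence (1.5 microM substrate, ~15% conversion), normalized to no-inhibitor and no-enzyme wells and Hill-fitted. Unlinked protease, 25 nM, pH 8.0 Tris buffer; compounds up to 114 microM, 15-min preincubation.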

The test system of assay [5] is Zika virus NS2B-NS3 protease (linked construct). Briefly: Primary screen NINDS Rhodamine qHTS for Zika virus inhibitors (AID 1347160). For activity change, negative = inhibition: % is set by controls: 0 for no effect and ±100 for the full control effect. Note: nearly all actives have a fitted effect of over 55% in size. Note: potency is the fitted concentration of half-maximal effect. A digest of the protocol: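 Rhodamine110-peptide cleavage (1.5 µM substrate) by 25 nM linked NS2B-NS3 enzyme at pH 8.0 (Tris, Tween 20), after 15 min RT preincubation with compounds; 15-min fluorescence change normalized to controls and Hill-fitted.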

Assay [6] in a line: Confirmatory screen NINDS Rhodamine qHTS for Zika virus inhibitors (AID 1347161). Note: potency is the fitted concentration of half-maximal effect; nearly all actives have a fitted effect of over 60% in size. The method, boiled down:
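Purified NS2B-NS3 protease with the NS2B hydrophilic domain joined by a flexible linker (25 nM) in 10 mM Tris-HCl pH 8.0, 0.01% Tween 20, preincubated 15 min at RT with compound; Rhodamine110 peptide substrate 1.5 µM; fluorescence change over 15 min; 4-parameter Hill fit.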

Assay [7] has as its system Zika virus NS2B-NS3 protease (linked). Briefly: 384 well plate NINDS AMC confirmatory qHTS for Zika virus inhibitors (AID 1347163). Note: potency is the fitted concentration of half-maximal effect; nearly all actives have a fitted effect of over 50% in size. A digest of the protocol:
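Enzyme (5, 30 or 60 nM final) first met test compounds for ~15 min. The AMC-tagged peptide Ac-VKTGKR-AMC followed at 30 microM. Fluorescence was then recorded at 25 min and scaled against no-enzyme and no-inhibitor wells.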

Assay [8] in a line: Vero cells viability qHTS for Zika virus inhibitors (AID 1347167). Note: % is set by controls: 0 for no effect and ±100 for the full control effect. The method, boiled down:
(§1)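 Luminescent ATP readout (CellTiter Glo) after 30 min at 37 degrees C gives viability; cells in DMEM + 4% FBS were treated 24 to 48 hours with compound, following overnight attachment.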

The nature of assay [9]: HepG2 cells viability qHTS for Zika virus inhibitors (AID 1347168). Note: % is set by controls: 0 for no effect and ±100 for the full control effect. The method, boiled down: as §1
Assay [10] in a line: P-glycoprotein substrates identified in KB-8-5-11 adenocarcinoma cell line, qHTS therapeutic library screen (AID 1346987). Note: nearly all actives have a fitted effect of over 65% in size. A digest of the protocol: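 Human cervical adenocarcinoma KB-8-5-11 cells, selected in colchicine to over-express P-gp and assayed without it, were exposed for 72 h to titrated compounds. An ATP-based luminescent viability signal gave AC50.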

Each structure is given as a SMILES string. Results filed as inconclusive are left out. Values without a mark were called inactive. Active and inactive are the calls of the source. Calls come from the whole dose curve; as a rule, active = well fitted curve in the direction sought with a large enough effect; inconclusive = small, poorly fitted or top-dose-only effect, or another doubt; inactive = no such curve, though single readings can be large; an effect the other way counts as inactive or inconclusive.

Consider `Cc1ccc([C@@H]2CC=C(C(=O)O)[C@H](c3ccc(C(C)(C)C)cc3)N2S(=O)(=O)c2ccc(C)cc2)cc1`, for which the Potency in assay [1] is 15.6 µM (active); in assay [2], 19.7 µM (active); in assay [3], 3.12 µM (active); in [4], 2.51 µM (active); in assay [5] it was 2.24 µM (active); in assay [6], 2.78 µM (active). Also, the Potency in assay [7] is 3.55 µM (active). The outcome in assay [8] and in [9] was inactive.

Turning to `O=C(O)CCc1cc2ccoc2cc1O[C@@H]1O[C@H](CO)[C@@H](O)[C@H](O)[C@H]1O`, the Potency entry in assay [4] and in assay [5] was “inactive” throughout.

For the compound `C=C1CC[C@@H]2[C@](C)(CO)[C@H](O[C@@H]3O[C@H](CO)[C@@H](O)[C@H](O)[C@H]3O)CC[C@@]2(C)[C@@H]1C/C=C1/C(=O)OC[C@H]1O`, the Potency result in assay [10] and in assay [5] was “inactive” throughout.

For `CC[C@H](C)[C@H](NC(=O)[C@H](Cc1ccc(O)cc1)NC(=O)[C@@H](N)C(C)C)C(=O)N[C@@H](Cc1cnc[nH]1)C(=O)N1CCC[C@H]1C(=O)N[C@@H](Cc1ccccc1)C(=O)O`, in assay [10], the activity change, negative = cytotoxicity was 1.21% [at 5.11 µM]. Further, in assay [5], the activity change, negative = inhibition was 8.38% [at 4.91 µM].

For `C=C1C(O)CCC2(C)CC3(OC)OC(=O)C(C)=C3CC12` (configuration not stated), the Potency entry in assay [10] and in assay [5] was “inactive” each time.

For `Cc1nc(-c2cccnc2)sc1C(=O)Nc1ccccc1-c1cn2c(CN3CCOCC3)csc2n1`, the Potency result in [10] and in [5] was “inactive” each time.

With `CC(=O)OCC1=CCC2C(C)(C)CCCC2(C)C12CCC(C)(CC(=O)O)O2` (configuration not stated), the Potency result in [10] and in assay [5] was “inactive” throughout.

Regarding `C[C@@H]1O[C@@H](O[C@H]2[C@H](O)[C@@H](O[C@@H]3O[C@H](CO)[C@H](O)[C@H](O)[C@H]3O)[C@H](O[C@H]3CC[C@@]4(C)C(CC[C@]5(C)C4CC=C4[C@@H]6CC(C)(C)CC[C@]6(C(=O)O[C@@H]6O[C@H](CO)[C@@H](O)[C@H](O)[C@H]6O)CC[C@]45C)C3(C)C)O[C@@H]2C(=O)O)[C@H](O)[C@H](O)[C@H]1O` (some centres not stated), the activity change, negative = cytotoxicity in assay [10] is 2.63% [at 9.29 µM]. In addition, the Potency entry in assay [5] is “inactive”.

Turning to `C=C1CCC2C(C)(C)CCC[C@]2(C)[C@H]1CC/C(C)=C/C(=O)O` (some centres not stated), the Potency in assay [1] was 44.1 µM (active); in assay [2], 39.3 µM (active); in assay [3] it was 11.1 µM (active); in [4], 3.55 µM (active); in [5], 5.62 µM (active); in assay [6], 4.94 µM (active). In addition, in assay [7], the Potency was 2 µM (active). For the same compound, the outcome in assay [8] and in assay [9] was inactive.

For `C[C@@H]1O[C@@H](O[C@H]2[C@@H]3C=CO[C@@H](O[C@@H]4O[C@H](CO)[C@@H](O)[C@H](O)[C@H]4O)[C@@H]3[C@@]3(CO)O[C@@H]23)[C@H](O)[C@H](OC(=O)/C=C/c2ccc(O)c(O)c2)[C@H]1O`, the Potency entry in [5] was “inactive”.

As to `CC(O)/C=C/C1(O)C(C)C(O)C(O[C@@H]2O[C@H](CO)[C@@H](O)[C@H](O)[C@H]2O)CC1(C)C` (some centres not stated), the Potency entry in [5] was “inactive”.

With `C=C(C(=O)O)[C@@H]1CC[C@H](C)[C@@H]2CC(=O)C(C)=C2C1`, the Potency entry in assay [5] is “inactive”.

As for `CCc1cc(CC[C@]2(C3CCCC3)CC(O)=C(Cc3nc4nc(C)cc(C)n4n3)C(=O)O2)cc(CC)n1`, the Potency entry in assay [4] and in assay [5] was “inactive” throughout.

In the case of `CC1=CCC2C(C)(C)CCCC2(C)C1CC12OC1C(O)C(CO)=CC2O` (configuration not stated), the Potency entry in assay [4] and in [5] was “inactive” throughout.

For `Fc1ccccc1-c1nc2ccn(Cc3ccc(-c4ccc(C(F)(F)F)cc4C(F)(F)F)nn3)cc-2n1`, the Potency entry in [4] and in assay [5] was “inactive” each time.

Consider `Cc1cc(OCCN2CCOCC2)nn1-c1ccc2ccccc2c1`, for which the Potency entry in [4] and in assay [5] was “inactive” throughout.

`CC1C2=CC(=O)OC2(O)CC2C1CCC1C(C)(C)CCC(O)C21C` (configuration not stated): the Potency result in assay [5] is “inactive”.

On to `Nc1ncnc2c1c(COc1cccc(Cl)c1)nn2C1CCOCC1`, for which the Potency entry in [5] was “inactive”.

As for `C/C(=C\C(=O)C(C)C1CCC2C3=C(CCC21C)C1(C)CCC(=O)C(C)(C)C1(O)CC3)C(C)(C)O` (configuration not stated), the Potency in assay [5] was 14.1 µM (active).

In the case of `COc1cc(/C=C/C(=O)O[C@@H]2O[C@H](CO)[C@@H](O)[C@H](O)[C@H]2O)ccc1O`, in assay [5], the Potency is 8.91 µM (active).

Regarding `N#Cc1cccc(-c2c[nH]c3ncnc(N4CCOCC4)c23)c1`, the Potency result in [4] and in [5] was “inactive” each time.

Turning to `CC1CCC23COC(=O)C2=CC(O)CC3C1(C)CCc1ccoc1` (configuration not stated), the Potency entry in assay [4] and in assay [5] was “inactive” throughout.

Consider `COc1cc2c(cc1O)C(c1ccc(O)cc1)C(C)C(C)C2` (configuration not stated), for which, in assay [4], the Potency was 39.8 µM (active). The Potency entry in [5] is “inactive”.

As for `C/C=C/C=C/C(O)=C1/C(=O)[C@]2(C)C(=O)[C@@](C)(O)[C@H]1[C@H]([C@@]1(C)OC(=O)C(C)=C1O)[C@H]2C(=O)CC/C=C/C`, in assay [5], the Potency result is “inactive”.

`C=CCC/C=C/C#CCCCCCCCC[C@H]1C(=O)O[C@H](C)[C@@H]1O`: the Potency entry in [5] was “inactive”.

Regarding `COc1cc(C(C)=O)ccc1O[C@@H]1O[C@H](CO[C@@H]2OC[C@@H](O)[C@H](O)[C@H]2O)[C@@H](O)[C@H](O)[C@H]1O`, the Potency entry in assay [4] and in assay [5] was “inactive” in each case.
